Assay results reported in PubChem BioAssay (NCATS).
Inconclusive results are not listed. Entries that show only a call come without a potency. The source made the active and inactive calls. Calls follow the shape of the dose curve; as a rule, active = well fitted inhibition curve with a large enough effect; inconclusive = small, poorly fitted or top-dose-only effect; inactive = flat fitted curve, though single readings scatter.
Potency is read from the fitted curve at half-maximal effect.

These compounds were tested on ECU (assay: qHTS profiling for inhibitors of Plasmodium falciparum proliferation (AID 504749; also: nearly all actives have a fitted effect of over 60% in size)). Conditions: P. falciparum in erythrocytes, SYBR Green DNA, 72 h; series mostly up to 28.7 µM.
Outline: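 P. falciparum-infected erythrocytes (0.3% parasitemia, 2.5% hematocrit final) were exposed to compounds for 72 h at 37 C in 5% CO2, then lysed with SYBR Green buffer overnight at room temperature; parasite DNA fluorescence was normalized to artemisinin and DMSO controls.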
For `C[C@H](N)Cc1ccccc1`, the Potency was “inactive”. `C[C@]12C=CC(=O)C=C1CC[C@@H]1C2CC[C@]2(C)OC(=O)CCC12` (some centres not stated) was tested, and the Potency was “inactive”. In the case of `OCC(O)[C@H]1O[C@@H]2O[C@H](C(Cl)(Cl)Cl)O[C@@H]2[C@H]1O` (some centres not stated), the Potency is reported as “inactive”. `CC1(C)[C@@H](C=C(Cl)Cl)[C@@H]1C(=O)OCc1c(F)c(F)cc(F)c1F` was tested, and the Potency was “inactive”. With `CC1(C)S[C@@H]2[C@H](N)C(=O)N2C1C(=O)O` (some centres not stated) the Potency was “inactive”. In the case of `C=C1Nc2ccccc2C(=O)N1c1ccccc1C`, the Potency is reported as “inactive”. For `CC1OC(O[C@H]2C[C@@H](O)[C@]3(CO)[C@@H]4C(CC[C@]3(O)C2)[C@@]2(O)CC[C@H](C3=CC(=O)OC3)[C@@]2(C)C[C@H]4O)C(O)C(O)C1O` (some centres not stated), the Potency was “inactive”. `O=[N+]([O-])OC1CO[C@H]2C(O[N+](=O)[O-])COC12` (some centres not stated) was tested, and the Potency was “inactive”. With `CCOC(=O)/C=C(C)/C=C/CC(C)CCCC(C)C` (configuration not stated) the Potency was “inactive”. With `[S]=[Sb][S][Sb]=[S]` the Potency was “inactive”. `CN1C2CCC1C(C(=O)O)C(OC(=O)c1ccccc1)C2` (configuration not stated) was tested, and the Potency was “inactive”. In the case of `C[C@@H]1CC[C@H]2[C@@H](C)C(=O)O[C@@H]3OC4(C)CC[C@@H]1C32OO4` (some centres not stated), the Potency is reported as 5.6 nM (active). For `Cc1ccc2c(c1)[C@@H]1CN(C)CC[C@H]1N2`, the Potency was “inactive”. In the case of `Nc1nc(O)c(-c2ccccc2)o1`, the Potency is reported as “inactive”. In the case of `C=CC[N+]1(C)CCC23c4c5ccc(O)c4O[C@H]2C(=O)CC[C@@]3(O)C1C5` (some centres not stated), the Potency is reported as “inactive”. In the case of `OC[C@@H](O)[C@H]1O[C@@H]2OC(C(Cl)(Cl)Cl)O[C@H]2[C@H]1O` (some centres not stated), the Potency is reported as “inactive”. In the case of `CCCCCCC(=O)O[C@H]1CC[C@H]2[C@@H]3CCC4CC(=O)C=C(C)[C@]4(C)[C@H]3CC[C@]12C` (some centres not stated), the Potency is reported as “inactive”.
